# Measured values: ChEMBL document CHEMBL4513216, “Probing the Open Global Health Chemical Diversity Library for Multistage-Active Starting Points for Next-Generation Antimalarials” (ACS Infect Dis, 2020)
# The whole screen tested about 69,000 compounds, of which about 8,600 (12%) showed an effect of 50% or more. The sample as a whole holds a higher share of strong results than the screen did.
# Test system: Plasmodium berghei
# Experiment: Screen against P. berghei liver stage (PbLuc), transformed with Luciferase, at 10uM
# Assay type: functional, HepG2
# Conditions: tested at 10 uM
row,SMILES,INHIBITION [%]
1,CCCSc1ncc(-c2nccn2CCC(N)=O)cn1,53.3
2,O=C(c1ccc2c(c1)OCCO2)N1CCCC(n2ccnc2)C1 (centres undefined),37.9
3,COCC1c2nnn(CC3CC3)c2CCN1C(=O)c1sccc1C (centres undefined),72.3
4,Cc1nc2c(c(NC3CC3)n1)CCN(C(=O)C(C)(C)O)CC2,20.5
5,N#Cc1ccccc1N1CCCN(CC(=O)Nc2ccccc2Cl)CC1,63.7
6,CCc1noc(C(C)N2CCN(c3ccc(C#N)cc3F)CC2)n1 (centres undefined),-17.4
7,NCCCC(=O)N1CCC2(CC1)CN(C(=O)c1ccc(Cl)cc1)CCO2,4.35
8,Cn1ncnc1CNc1ccc2c(c1)N(C(=O)OC(C)(C)C)CCC2,52.4
9,Cc1cnc(C(NC(=O)NCC2(CO)CC2)C2CC2)s1 (centres undefined),22.8
10,CN(Cc1ccccc1)CC(O)Cn1cnc2ccccc2c1=O (centres undefined),2.26
11,O=C(c1ccc(NCc2cccc(F)c2)cc1)N1CCC(CO)CC1,-92.5
12,COc1ccc(OCCN(C)CCCn2cnc3c(N)ncnc32)cc1,10.6
13,COc1ccccc1C(=O)NCC(c1cccn1C)N1CCOCC1 (centres undefined),44.9
14,COc1ccccc1-c1c[nH]c(C2CCCN2)n1 (centres undefined),-33.3
15,CCOC(=O)c1cnn(C2CCN(C(=O)CCC(C)C)CC2)c1N,38.3
16,CN(C)C(C)(C)CNCc1cn(C)nc1-c1cccnc1,23.7
17,O=C(NC1CC1)c1ccccc1NCc1cn2cccnc2n1,-17
18,O=C1CO[C@@H]2CN(Cc3cccs3)C[C@H]2N1CC1CC1,24.5
19,c1cncc(-c2noc(CNC3CCCN(c4cccnn4)C3)n2)c1 (centres undefined),8.66
20,COCC1c2c(cnn2CC2CC2)CCN1Cc1cc(C)on1 (centres undefined),47.1
21,CN(C)CC(=O)N1C[C@@H]2CC[C@H](Oc3ccccc3Cl)[C@@H]2C1,37.5
22,CCCn1nc2c(cc1=O)CN(c1ncnc3ccsc13)CC2,91.9
23,CC(C)CNC(=O)c1cc(C2CC2)nc2onc(C3CCNCC3)c12,13.5
24,Cc1cnn(C2CN(Cc3nc(C(C)(C)C)no3)C2)c1,29.4
25,CNC(=O)C1(c2cnccn2)CCCN1C(=O)c1c(F)cccc1F (centres undefined),34
26,Cc1cccc(NC(=O)C(C)Oc2ccc3c(c2)OCO3)n1 (centres undefined),53.7
27,O=C(Cc1ccsc1)N1CCC(c2noc(-c3ccncc3)n2)CC1,-0.902

row,SMILES,INHIBITION [%]
1,Cc1cnc(C(=O)N2CC(=O)N(c3ccccc3Cl)CC2C)cn1 (centres undefined),17
2,Cc1ncc(CN2CCN(c3ccc4nncn4n3)C(C)C2)s1 (centres undefined),8.64
3,CCC(=O)N1CCCN(Cn2nc(C)c(Br)c2C)CC1,56.1
4,Cc1ncsc1C(=O)NC1CCN(Cc2ccc(C(N)=O)cc2)CC1,-12.2
5,CS(=O)(=O)N(Cc1ccon1)c1cccc(Br)c1,-11.9
6,CC(C)(C)OC(=O)N1CCN(c2cccnc2)CC1C(=O)O (centres undefined),20.2
7,O=C1NCCCCC1SCc1coc(-c2ccccc2)n1 (centres undefined),35.5
8,O=C(CNc1cccc(S(=O)(=O)C(F)F)c1)NCc1ccco1,51.7
9,OC(CN1CCN(Cc2cccc(F)c2)CC1)C1CC1 (centres undefined),-16.5
10,O=S(=O)(c1cccs1)N1Cc2nc(COCC3CC3)oc2C1,30.3
11,Cn1nccc1C(=O)NC(C)(C)c1noc(C(C)(C)C)n1,12.7
12,Cc1nccn1-c1ccc(C(C)NCc2ncc[nH]2)cc1 (centres undefined),50
13,O=C(c1cscn1)N1CCC2(CC1)CN(c1ccccn1)CCO2,34.6
14,CNC(=O)c1cc2c(nc1N(C)C)CCN(S(=O)(=O)N(C)C)CC2,44.8
15,CNC(=O)C1CN(C(=O)c2ccncc2)CCN(S(C)(=O)=O)C1 (centres undefined),7.7
16,CCc1cccc(N2CCC(NC(=O)c3ccco3)CC2)c1,91.4
17,Cc1nn(C)c(C)c1C(C)NCc1ccsc1 (centres undefined),-14.5
18,Cc1ccc(S(=O)(=O)N(CCO)C2CC2)cc1N(C)C,21.3
19,O=C(CO[C@@H]1CC[C@H]2[C@H]1OCCN2CC1CCOCC1)N1CCCC1,11.9
20,COCCN(Cc1sccc1C)c1nc(C)nc2sccc12,14.6
21,Cc1ccc(CN2CCn3c(COc4cccnc4)cnc3C2C)o1 (centres undefined),25.8
22,Cc1cc(CN(CCCO)c2ccccc2)on1,56.5
23,COc1ncccc1C(=O)NC1(c2cccc(F)c2)CCOCC1,65.3
24,c1cnc(N2CCC3(CCCN(CC4CC4)C3)CC2)nc1,61.1
25,CC(=O)NC1CCCN(C(=O)Nc2cnc3c(cnn3C(C)C)c2)C1 (centres undefined),4.31
26,CCc1nnc(SC2CCCN(c3cnn(C)c3)C2=O)n1C (centres undefined),-30.1
27,c1cncc(CCc2nc(C3CC3)nn2-c2ccc3c(c2)OCCO3)c1,50.1
